Experimental data from PubChem BioAssay AID743287 (Broad Institute, 2014).
The campaign covered roughly 370,000 compounds. About 2,300 (0.62%) were called active. This is one part of a sample in which actives are shown more often than they occur.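 Rule for the calls: active = lowest replicate activation of at least 40%, so every replicate reaches that level; inactive = the rest.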

Test: GLuc luminescence reporter in INS-1E cells, primary screen for activators of glucose-dependent secretion of insulin (AID 743287);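 note: 0% = median of neutral control wells and 100% = median of IBMX positive control wells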
Conditions: INS-1E GLuc reporter insulin secretion, 2-3 h, at 16.6 µM, active compounds read high
In the case of `Nc1[nH]c(C(=O)c2ccccc2)c(-c2ccc(Br)cc2)c1C(=O)NC1CC1`, the activation is reported as 2.55% (inactive). For `O=C(CN1CCSCC1)N/N=C/c1ccc(F)cc1`, the activation was -0.738% (inactive). In the case of `O=C(Nc1ccccc1)c1nnsc1S(=O)(=O)c1ccc(Cl)cc1`, the activation is reported as 48.4% (active). In the case of `CNC[C@H]1Oc2ccccc2CC(=O)N(C)C[C@H]1C`, the activation is reported as 13.7% (inactive). In the case of `CC(=O)N1CCc2c(sc(NC(=O)CCS(=O)(=O)c3ccc(C)cc3)c2C(N)=O)C1`, the activation is reported as 4.75% (inactive). For `COc1ccc2c3c(n(C)c2c1)[C@H](CO)N(C(=O)c1ccncc1)CC31CCN(CC2CC2)CC1`, the activation was 14.2% (inactive). With `COc1ccccc1C(=O)NC(=O)COC(=O)C1CC1` the activation was -1.88% (inactive). With `COc1ccc(NC(=O)CN(C)S(=O)(=O)c2ccccc2)cc1OC` the activation was 8.5% (inactive). For `CNc1nc(-c2ccccc2)cc(-c2ccccc2)n1`, the activation was 50.3% (active). With `COc1ccccc1S(=O)(=O)N[C@H]1CC[C@@H](CC(=O)NCc2cc(F)cc(F)c2)O[C@H]1CO` the activation was 6.83% (inactive). For `CO[C@H]1CN(C)C(=O)c2ccc(NC(=O)C3CCCC3)cc2OC[C@H](C)N(C(=O)CC2CC2)C[C@@H]1C`, the activation was 8.95% (inactive). With `C[C@@H]1CN([C@H](C)CO)S(=O)(=O)c2ccc(-c3ccccc3)cc2O[C@@H]1CN(C)CC1CC1` the activation was 10.8% (inactive). With `COC(=O)CSc1nc2ccccc2c(=O)n1Cc1ccccc1` the activation was 50% (active). For `CN1C(=O)c2cc(NC(=O)C3CCC3)ccc2OC[C@@H]2O[C@@H](CC(=O)NCc3ccccc3F)CC[C@@H]21`, the activation was 19.7% (inactive). With `O=C(/C=C/c1ccc(Cl)cc1)Nc1ccc(Br)cn1` the activation was 3.4% (inactive). In the case of `COc1cccc(-c2cnc3c(c2)C(=O)N([C@H](C)CO)C[C@H](C)[C@H](CN(C)S(=O)(=O)c2cccc(F)c2)O3)c1`, the activation is reported as -6.84% (inactive). For `Cc1ccnc(NS(=O)(=O)c2ccc(NC(=O)c3oc4ccccc4c3C)cc2)n1`, the activation was -7.58% (inactive). With `C=CS(=O)c1sc(Cl)c(N2CCOCC2)c1[N+](=O)[O-]` (stereo not given) the activation was 99.9% (active). With `COc1ccc(Cc2nnc(SCC(=O)Nc3ccc(C)c(C)c3)o2)cc1OC` the activation was 71.9% (active). For `CCOC(=O)c1cc(C(=O)Nc2ccc(S(=O)(=O)Nc3ccc(OC)cc3)cc2)nn1C`, the activation was 17% (inactive). For `CCC(=O)N1C[C@H](C)[C@H](OC)CN(C)C(=O)c2ccc(NC(=O)Nc3ccc(Cl)cc3)cc2OC[C@H]1C`, the activation was -31.9% (inactive). With `Cc1nc2ccccn2c(=O)c1NC(=O)c1cccs1` the activation was 3.74% (inactive). With `COc1ccc(CN2CC[C@H]3C=CC[C@@H](C(=O)N4CCOCC4)[C@H]3C2=O)cc1OC` the activation was 9.86% (inactive). For `CC1(C(=O)NS(=O)(=O)c2ccccc2)CCN1C(=O)C1CCCCC1` (stereo not given), the activation was 4.33% (inactive). With `Cc1ccc(S(=O)(=O)Nc2ccc3c(c2)C(=O)N([C@@H](C)CO)C[C@@H](C)[C@@H](CN(C)S(=O)(=O)c2ccc(C)cc2)O3)cc1` the activation was -10.5% (inactive). For `COc1cccc(NC(=O)CSc2nnc(Cc3ccc(OC)c(OC)c3)o2)c1`, the activation was 37.6% (inactive). For `C[C@@H]1CN([C@H](C)CO)C(=O)c2cc(NC(=O)Cn3cnnn3)ccc2O[C@@H]1CN(C)C(=O)Nc1ccc2c(c1)OCO2`, the activation was 6.33% (inactive). For `CN(C)C(=O)c1ccc(-c2ccc(C3[C@@H]4CN(C(=O)Nc5ccccc5)C[C@H]3N4)cc2)cc1` (stereo not given in full), the activation was -5.33% (inactive). In the case of `O=C(Nc1ccccc1F)N[C@H]1C=C[C@H](CC(=O)N2CCCCC2)O[C@H]1CO`, the activation is reported as -5.96% (inactive). For `CCOc1ccc(C(C)=O)cc1COC(=O)CN1C(=O)NC2(CCCC2)C1=O`, the activation was 241% (active). For `O=C(C[C@@H]1CC[C@@H](NC(=O)c2ccc3c(c2)OCO3)[C@H](CO)O1)NCc1ccc(Cl)cc1`, the activation was -2.44% (inactive). In the case of `COc1ccc(CCNC(=O)NS(=O)(=O)c2ccc(C)cc2)cc1OC`, the activation is reported as 58.1% (active). In the case of `CCCCc1nc(NCCN)c(C#N)c2c1CSC(C)(C)C2`, the activation is reported as 44.2% (active). With `CCCCc1nc(NCc2ccccc2)c(C#N)c2c1CCCC2` the activation was -17.4% (inactive). With `COC(=O)C1=C(C)N(Cc2ccccc2)C(=NCCCOC(C)C)N[C@H]1c1ccccc1` the activation was -19.7% (inactive). With `CO[C@H]1CN(C)C(=O)c2cc(NS(=O)(=O)c3ccccc3C)ccc2OC[C@@H](C)NC[C@@H]1C` the activation was 2.17% (inactive). For `COc1ccc2c3c([nH]c2c1)[C@@H](CO)N(C(=O)NC(C)C)CC31CN(C(=O)C2CCCC2)C1`, the activation was 3.69% (inactive). In the case of `COc1ccc(CN(C)C(=O)Cc2ccsc2)c(OC)c1OC`, the activation is reported as -7.45% (inactive). With `O=C(NCC[C@@H]1CC[C@H](NC(=O)C2CCCCC2)[C@@H](CO)O1)Nc1ccc(Cl)cc1` the activation was -11.1% (inactive). For `COCC(=O)N(C)C[C@@H]1Oc2cc(C#CC3CC3)ccc2S(=O)(=O)N([C@H](C)CO)C[C@H]1C`, the activation was 5.41% (inactive). With `CCC(=O)Nc1ccc2c(c1)C(=O)N(C)C[C@@H](OC)[C@H](C)CN(Cc1cccnc1)[C@@H](C)CO2` the activation was -1.44% (inactive). For `COCC(=O)N(C)C[C@H]1Oc2cc(Br)ccc2S(=O)(=O)N([C@H](C)CO)C[C@H]1C`, the activation was 46.1% (active). In the case of `CN1C(=O)c2cc(NC(=O)Cc3ccccc3)ccc2OC[C@H]2O[C@H](CC(=O)NCc3ccc(Cl)cc3)CC[C@H]21`, the activation is reported as -7.02% (inactive). With `COc1cc(/C=N/NC(=O)Nc2ccccc2)ccc1OCCOc1ccccc1C` the activation was 169% (active). For `C=CCN=C1NC(c2cccc(C(F)(F)F)c2)C(C(=O)OC)=C(C)N1C` (stereo not given), the activation was -3.97% (inactive). For `COc1ccc(C(=O)OCC(=O)Nc2cccc(C(C)=O)c2)cc1OC`, the activation was 67.3% (active). For `CCC(=O)Nc1ccc2c(c1)C(=O)N(C)C[C@H](OC)[C@@H](C)CN(Cc1nccs1)[C@H](C)CO2`, the activation was 5.56% (inactive). With `COc1ccc(C2OCC3(CO2)SC(=O)NC3=O)cc1OC` (stereo not given) the activation was 21.8% (inactive). With `CCOC(=O)c1sc2nc(C)[nH]c(=O)c2c1C` the activation was 49.9% (active). With `C#CC(CCN1CCCCC1)(OC)c1ccccc1` (stereo not given) the activation was 17.7% (inactive).
